Screening data as filed in PubChem.
A selection: hits, their analogues and other compounds. The true share with any hit is near 14%.
Giardia FBPA inh = qHTS Assay for Inhibitors of Fructose-1,6-bisphosphate Aldolase from Giardia Lamblia; A8B2U2; purified Giardia FBPA; Potency, µM (series often up to 59.6 µM), for inactives: at the highest dose activity, negative = inhibition, hits mostly inhibitors; actives 0.71% (n = 290,000); AID 2451, 2010; also: potency is read from the fitted curve at half-maximal effect; nearly all actives have a fitted effect of over 55% in size
Target sequence (A8B2U2 whole entry, looked up): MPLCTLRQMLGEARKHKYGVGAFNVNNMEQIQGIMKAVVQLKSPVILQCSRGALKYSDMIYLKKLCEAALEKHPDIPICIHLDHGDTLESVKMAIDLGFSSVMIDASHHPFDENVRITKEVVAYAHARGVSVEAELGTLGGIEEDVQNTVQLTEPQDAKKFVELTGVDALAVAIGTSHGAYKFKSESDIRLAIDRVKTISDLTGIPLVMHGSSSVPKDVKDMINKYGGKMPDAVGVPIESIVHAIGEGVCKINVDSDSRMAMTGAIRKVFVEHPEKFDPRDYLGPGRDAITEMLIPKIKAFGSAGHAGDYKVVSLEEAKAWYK
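Giardia FBPA (40 nM reagent) was preincubated 10 min at RT with compound (up to 57.5 uM final), then substrate plus GAPDH/TPI/NAD/arsenate coupling system with diaphorase/resazurin was added; resorufin fluorescence (525/598 nm) was read after 20 min.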
Pf growth 48h = Primary qHTS for delayed death inhibitors of the malarial parasite plastid, 48 hour incubation; P. falciparum luciferase growth in erythrocytes, 48 h; Potency, µM (series often up to 28.7 µM), for inactives: at the highest dose activity change, negative = inhibition, usual class: inhibitors; actives 5.9% (n = 310,000); AID 504832, 2011; also: potency is read from the fitted curve at half-maximal effect
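Compounds are pin-transferred into medium, infected erythrocytes (2% hematocrit, 0.1% parasitemia final) are added, and plates sit one parasite generation at 37 C in 5% CO2. Detection reagent is then added and luminescence measured.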
Pf growth 96h = Primary qHTS for delayed death inhibitors of the malarial parasite plastid, 96 hour incubation; AID 504834, 2011; actives 6.9% (n = 320,000); P. falciparum luciferase reporter growth, 96 h; Potency, µM (titrated, usually from 28.7 µM), for inactives: at the top dose activity change, negative = inhibition, most hits filed as inhibitors; also: potency is read from the fitted curve at half-maximal effect
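Cell-based qHTS: luciferase-tagged P. falciparum in erythrocytes (2% hematocrit, 0.05% parasitemia final) incubated with compounds for 96 hours, 37 C, 5% CO2; luciferase detection reagent then added and luminescence measured.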
Sm TGR block = qHTS Assay for the Inhibitors of Schistosoma Mansoni Peroxiredoxins | Schistosoma mansoni thioredoxin glutathione reductase (TGR), Q962Y6 | purified TGR, DTNB reduction, TNB absorbance 405 nm | Potency, µM (series often up to 114 µM), for inactives: at the highest dose activity change, negative = inhibition, hits mostly inhibitors | actives 3% (n = 360,000) | AID 485364, 2010; also: potency is read from the fitted curve at half-maximal effect; nearly all actives have a fitted effect of over 60% in size
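TGR 20 nM + NADPH 100 uM (dispensed conc.), cpd preinc 15 min RT; start with NADPH (500 uM addition) then DTNB (15 mM addition). Kinetic TNB absorbance, 405 nm filter. Four-parameter Hill fit across titration.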
HCMV inh = qHTS Assay for inhibitors of the human cytomegalovirus (HCMV); HFF cells, HCMV-luciferase reporter, 72 h; hits give low values; activity change, negative = inhibition, % at 57.5 µM; actives 4.5% (n = 410,000); AID 1259415, 2018; in the data active = activity change below about -60%; inconclusive = no clear call, values can overlap the other calls; inactive = above about -39%
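Two compound doses tested in HFFs infected with HCMV-luciferase, MOI 1 PFU/cell, 72 h at 37C. Lysate luminescence read with OneGlo; data normalized against buffer-only and 10uM Salinomycin inhibitor controls.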
Numbers without * were called inactive; ? = inconclusive; . = no result given. Unless noted, calls follow the shape of the dose curve; as a rule, active = well fitted curve in the direction sought with a large enough effect; inconclusive = small, poorly fitted or top-dose-only effect, or another doubt; inactive = no such curve, though single readings can be large; an effect the other way counts as inactive or inconclusive. % is scaled to controls: 0 for no effect and ±100 for the full control effect.

SMILES | Giardia FBPA inh | Pf growth 48h | Pf growth 96h | Sm TGR block | HCMV inh
CC(=O)NC(=Cc1ccccc1)C(=O)N1CCCC1C(=O)O (centres undefined) | . | . | . | . | -12.6
COc1ccc(C(C)(O)c2nc(-c3ccc(S(C)(=O)=O)cc3)cs2)cc1 (centres undefined) | . | . | . | . | 0.8
COc1cc2c(cc1OC)C(C)N(C(=O)Nc1ccc(F)cc1)CC2 (centres undefined) | 9.9% | -21.0% | -22.8% | -7.7% | -101.6*
COc1ccc(Cn2c(N)c(C(=O)NCc3ccco3)c3nc4ccccc4nc32)cc1OC | -28.9% | ? | 3.7µM* | 35.5µM* | 10.2
Cc1ccc(C(O)c2ncc(-c3ccc(F)cc3)[nH]2)c(C)c1 (centres undefined) | . | . | . | . | -6.9
CC(=O)O[C@H]1C[C@@H]2CC[C@@H]3[C@H](CC[C@]4(C)C(=O)CC[C@@H]34)[C@@]2(C)C[C@@H]1OC(C)=O | . | ? | ? | 4.7% | .
CCCC[N+]12CCC(CC1)C(Cc1ccccc1)C2 (centres undefined) | -1.6% | ? | ? | 6.0% | 12.1
C#CC[N+](C)(C)C(C#Cc1ccccc1)CC=C (centres undefined) | -0.3% | 9.28µM* | 5.86µM* | 2.4% | -88.8*
COC(=O)CNC(=O)COC(=O)Cc1ccc(Cl)cc1 | -0.4% | ? | 35.4% | -2.8% | -2.4
CSc1sc(C(=O)N2CCc3ccccc32)cc1S(=O)(=O)C(C)C | . | ? | ? | -25.3% | -39.2
CC(C)C[C@@]12C(=O)N(c3cccc(F)c3)C(=O)N1[C@H](c1ccc(Cl)cc1)[C@@H]1C(=O)N(C3CCCCC3)C(=O)[C@@H]12 | . | 2.94µM* | 4.65µM* | 0.0% | 1.6
COc1cccc(CN(C)C(=O)c2ccc(NC(=O)CC3SC(N4CCCCC4)=NC3=O)cc2)c1OC (centres undefined) | . | . | . | . | 30.7
CCc1c(C)[nH]c2ccccc2c1=O | -3.2% | 1.65µM* | 101.7% | -1.4% | -1.2
Cc1cc2n(n1)SC(Nc1cc(Cl)ccc1Cl)N2 (centres undefined) | ? | -21.4% | -21.0% | 15.8µM* | -20.1
Cc1ccccc1CN1C(=O)c2ccccc2C1c1nnnn1Cc1ccccc1 (centres undefined) | . | . | . | . | 16.9
CCNc1nc(NC(C)C)nc(NC(C)(C)C)n1 | 3.4% | 3.29µM* | ? | . | -32.4
Cc1ccccc1NC(=O)CCc1c(C)nc2c(c1C)c(=O)n(C)c(=O)n2C | . | . | . | 3.4% | -2.4
O=C(Nc1cc(Sc2ccccn2)cc([N+](=O)[O-])c1)c1cccc(Cl)c1 | -20.4% | 9.28µM* | 20.4% | -2.6% | ?
CC(C)OC(=O)CN1C(=O)S/C(=C/c2ccc(N3CCCCC3)o2)C1=O | ? | ? | . | 6.31µM* | -30.0
CCOC(=O)C1C(=O)C=C(c2ccc(C)cc2)CC1c1ccc([N+](=O)[O-])cc1 (centres undefined) | -1.5% | ? | 9.28µM* | 7.8% | -70.7*
COc1cc(C(=O)Sc2ccc(C)cc2)cc(OC)c1OC | -1.3% | -28.0% | ? | -21.2% | 0.4
CC(=O)OC1CC(OC2C(O)CC(OC3C(O)CC(OC4CCC5(C)C(CCC6C5CC(O)C5(C)C(C7=CC(=O)OC7)CCC65O)C4)OC3C)OC2C)OC(C)C1OC1OC(CO)C(O)C(O)C1O (centres undefined) | 14.9% | . | . | . | -100.1*
C[C@@H]1c2cccc(O)c2C(O)=C2C(=O)[C@@]3(O)C(O)=C(C(N)=O)C(=O)[C@@H](N(C)C)[C@@H]3[C@@H](O)[C@@H]21 | ? | 7.57µM* | 1.51µM* | . | .
COc1ccc(C(=O)Nc2nnc(SCc3cc(=O)c4cccc(F)c4[nH]3)s2)cc1 | . | . | . | -0.4% | 20.7
Cc1cn2c(=O)cc(COc3ccccc3NC(=O)c3ccccc3C)nc2s1 | . | . | . | -2.8% | -10.6
SMILES | Giardia FBPA inh | Pf growth 48h | Pf growth 96h | Sm TGR block | HCMV inh
NC(=S)NN=C1CCC(C2CCCCC2)CC1 (centres undefined) | . | . | . | . | -79.5*
COC(=O)c1cccc(NC(=O)Nc2ccc(Cl)cc2)c1 | 2.1% | 166.1% | -41.2% | 6.8% | -67.0*
COc1ccc([N+](=O)[O-])cc1N(CC(O)CN1C(=O)NC(C)(C)C1=O)S(=O)(=O)c1ccccc1 (centres undefined) | 3.8% | 22.5% | 14.7µM* | 5.0% | -23.5
C=C(C)COc1ccc(-c2nc(N)ncc2-c2ccc(OC)cc2)c(O)c1 | -9.6% | ? | -6.1% | -2.6% | 0.2
CC(C)(CNS(=O)(=O)c1ccc2ccccc2c1)N1CCOCC1 | . | -10.8% | ? | -8.7% | -28.8
O=C(CN1CCC2(CC1)OCCO2)c1ccc2cc[nH]c2c1 | 2.2% | 33.8% | 21.0% | 44.7µM* | -65.6*
C[C@@H]1COC(=O)[C@@H](CC(=O)OC(C)(C)C)C/C=C\C[C@H](CC(=O)N(CCO)Cc2ccccc2)C(=O)N1 | . | . | . | . | 11.5
COC(=O)c1ccccc1NC(=O)CN(c1ccc(Cl)cc1)S(=O)(=O)c1ccc(OC)cc1 | . | . | . | -0.6% | -2.6
CCCCn1c(SCc2nnc(-c3ccccc3)o2)nc2c1c(=O)n(C)c(=O)n2C | -4.3% | ? | -5.7% | 6.6% | -65.5*
COc1cc(/C=C(\C#N)c2nc3ccccc3[nH]2)cc(Cl)c1OCc1ccccc1Cl | . | . | . | 2.9% | -80.0*
Cc1cccc(-n2ncc(C(=O)Nc3ccc4c(c3)OCO4)c2C2CCN(C(=O)OC(C)(C)C)CC2)c1 | . | . | . | -26.6% | ?
CC1CN(S(=O)(=O)c2cc(C(=O)NCc3ccncc3)ccc2Cl)CC(C)O1 (centres undefined) | . | ? | ? | -3.1% | -18.8
COc1ccc(CNc2cc(C)ccn2)c(O)c1 | 3.0% | . | 15.4% | 7.08µM* | 3.6
CC(C)Cn1cc(C(=O)NCCCOC(C)C)c2c3ccccc3n(C)c2c1=O | 0.5% | . | ? | -16.3% | -0.5
COc1ccc2nc(NC(=O)c3nc(S(=O)(=O)Cc4ccccc4F)ncc3Cl)sc2c1 | . | . | . | -12.1% | -87.8*
COC(=O)c1cc(NC(=O)Nc2cccc(Cl)c2)ccc1Cl | -8.3% | 9.28µM* | 14.7µM* | 1.7% | -99.0*
COc1cccc(-c2cn3ncsc3n2)c1 | . | . | . | 1.7% | 88.4
c1ccc(-c2n[nH]c3c2oc2ccccc23)cc1 | -5.6% | . | . | . | .
CCc1nn2c(-c3ccccc3OC)ccnc2c1-c1ccccc1 | . | . | . | 6.0% | ?
COc1ccccc1Oc1ccc(S(=O)(=O)N2CCCCC2)cc1NC(=O)CCNC(C)=O | . | 11.7µM* | 5.86µM* | -25.5% | -21.3
CCCC1C(=O)Nc2ccccc2N1C(=O)c1cccc(C)c1 (centres undefined) | -6.4% | -14.3% | -31.5% | -8.0% | -21.5
Cc1ccc(C)c(OCCC(=O)OCc2csc(CC(=O)Nc3ccccc3C)n2)c1 | . | 11.7µM* | ? | 1.6% | ?
CNC(=O)C[C@H]1C(=O)N(Cc2ccccc2)C[C@@H]1Cc1ccccc1 | . | . | . | . | 1.9
Nc1c(C(=O)NCC2CCCO2)c2nc3ccccc3nc2n1Cc1ccco1 (centres undefined) | ? | 9.28µM* | -10.3% | 0.0% | 8.4
